Test results reported in the supplement of paper PMC11732987, “Enantioselective OTUD7B fragment discovery through chemoproteomics screening and high-throughput optimisation” (Communications Chemistry, 2025).

How the values were obtained:
Experiment in all cases: log2 ratio of Biotin-Ahx-Ub-VS probe labelling (fragment/DMSO); higher = less target engagement (more negative = stronger competition), active = hit call of the paper (q ≤ 0.05, log2 ratio ≤ -1)
Conditions in all cases: compound concentration: 200 uM; treatment time: 3 h
USP19 = target: T1, USP19 (UniProt O94966)
T1 sequence (whole entry): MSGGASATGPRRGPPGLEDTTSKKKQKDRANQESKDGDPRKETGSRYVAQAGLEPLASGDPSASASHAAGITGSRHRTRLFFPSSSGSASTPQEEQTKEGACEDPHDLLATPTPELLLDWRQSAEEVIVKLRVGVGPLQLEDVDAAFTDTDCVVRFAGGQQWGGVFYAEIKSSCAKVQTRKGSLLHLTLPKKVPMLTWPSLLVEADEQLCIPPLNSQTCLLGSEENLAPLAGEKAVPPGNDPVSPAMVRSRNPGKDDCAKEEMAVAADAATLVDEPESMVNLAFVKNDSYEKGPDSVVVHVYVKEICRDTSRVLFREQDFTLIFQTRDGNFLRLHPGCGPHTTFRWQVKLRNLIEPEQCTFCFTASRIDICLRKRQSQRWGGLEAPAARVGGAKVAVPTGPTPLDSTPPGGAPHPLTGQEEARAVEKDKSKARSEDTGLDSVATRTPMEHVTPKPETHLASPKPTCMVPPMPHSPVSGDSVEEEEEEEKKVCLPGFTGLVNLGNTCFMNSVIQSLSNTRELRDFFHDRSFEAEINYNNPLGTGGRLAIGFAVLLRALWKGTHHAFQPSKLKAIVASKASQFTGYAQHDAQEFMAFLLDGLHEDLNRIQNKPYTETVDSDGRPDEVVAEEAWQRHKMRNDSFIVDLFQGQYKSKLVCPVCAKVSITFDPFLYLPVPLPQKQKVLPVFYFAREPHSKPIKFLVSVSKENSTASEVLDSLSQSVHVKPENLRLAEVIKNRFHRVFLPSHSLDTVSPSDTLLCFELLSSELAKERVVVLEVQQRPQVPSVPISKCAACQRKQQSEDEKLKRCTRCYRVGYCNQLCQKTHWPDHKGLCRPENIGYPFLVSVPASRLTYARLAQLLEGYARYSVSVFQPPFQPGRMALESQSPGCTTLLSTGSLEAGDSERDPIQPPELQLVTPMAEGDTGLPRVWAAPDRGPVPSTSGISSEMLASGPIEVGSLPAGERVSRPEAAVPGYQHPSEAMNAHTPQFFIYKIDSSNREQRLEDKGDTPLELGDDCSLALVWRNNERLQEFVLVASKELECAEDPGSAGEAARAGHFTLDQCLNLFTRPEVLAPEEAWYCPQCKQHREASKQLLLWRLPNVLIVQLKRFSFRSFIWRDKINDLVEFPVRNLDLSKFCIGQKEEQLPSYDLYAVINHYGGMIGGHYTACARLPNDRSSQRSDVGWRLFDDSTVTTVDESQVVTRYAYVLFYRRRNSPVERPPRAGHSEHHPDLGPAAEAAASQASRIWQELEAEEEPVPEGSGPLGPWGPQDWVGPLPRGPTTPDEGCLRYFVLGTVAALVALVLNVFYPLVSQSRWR
How it was run: (§1)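 The table lists average log2 ratios of fragment over vehicle, from an unpaired t-test on global-median-normalised Spectronaut label-free quantities. Proteins with ≥2 unique peptides were used. Samples were HEK293T lysate (495 µg) treated in triplicate with fragment at 200 µM or vehicle for 3 h, then with Biotin-Ahx-Ub-VS (0.5 µM final) for 1 h, with labelled DUBs NeutrAvidin-enriched and run by diaPASEF LC-MS/MS.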

USP22 = target: T2, USP22 (UniProt Q9UPT9)
T2 sequence (whole entry): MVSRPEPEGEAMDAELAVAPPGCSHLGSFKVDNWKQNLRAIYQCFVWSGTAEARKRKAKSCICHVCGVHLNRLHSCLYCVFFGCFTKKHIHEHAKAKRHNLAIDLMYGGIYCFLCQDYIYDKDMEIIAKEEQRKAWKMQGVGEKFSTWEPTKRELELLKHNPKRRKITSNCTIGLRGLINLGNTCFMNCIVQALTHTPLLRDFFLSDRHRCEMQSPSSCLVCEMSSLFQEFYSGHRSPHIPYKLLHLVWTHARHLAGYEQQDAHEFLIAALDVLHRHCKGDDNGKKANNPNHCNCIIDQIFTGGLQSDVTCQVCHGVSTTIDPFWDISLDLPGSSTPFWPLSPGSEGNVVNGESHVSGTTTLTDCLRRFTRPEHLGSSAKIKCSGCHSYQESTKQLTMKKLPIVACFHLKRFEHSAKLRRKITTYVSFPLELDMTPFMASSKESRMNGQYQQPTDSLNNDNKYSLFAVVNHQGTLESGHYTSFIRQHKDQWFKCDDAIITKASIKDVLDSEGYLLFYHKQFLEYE
How it was run: as §1

USP24 = USP24 (UniProt Q9UPU5)
How it was run: as §1

USP25 = target: T3, USP25 (UniProt Q9UHP3)
T3 sequence (whole entry): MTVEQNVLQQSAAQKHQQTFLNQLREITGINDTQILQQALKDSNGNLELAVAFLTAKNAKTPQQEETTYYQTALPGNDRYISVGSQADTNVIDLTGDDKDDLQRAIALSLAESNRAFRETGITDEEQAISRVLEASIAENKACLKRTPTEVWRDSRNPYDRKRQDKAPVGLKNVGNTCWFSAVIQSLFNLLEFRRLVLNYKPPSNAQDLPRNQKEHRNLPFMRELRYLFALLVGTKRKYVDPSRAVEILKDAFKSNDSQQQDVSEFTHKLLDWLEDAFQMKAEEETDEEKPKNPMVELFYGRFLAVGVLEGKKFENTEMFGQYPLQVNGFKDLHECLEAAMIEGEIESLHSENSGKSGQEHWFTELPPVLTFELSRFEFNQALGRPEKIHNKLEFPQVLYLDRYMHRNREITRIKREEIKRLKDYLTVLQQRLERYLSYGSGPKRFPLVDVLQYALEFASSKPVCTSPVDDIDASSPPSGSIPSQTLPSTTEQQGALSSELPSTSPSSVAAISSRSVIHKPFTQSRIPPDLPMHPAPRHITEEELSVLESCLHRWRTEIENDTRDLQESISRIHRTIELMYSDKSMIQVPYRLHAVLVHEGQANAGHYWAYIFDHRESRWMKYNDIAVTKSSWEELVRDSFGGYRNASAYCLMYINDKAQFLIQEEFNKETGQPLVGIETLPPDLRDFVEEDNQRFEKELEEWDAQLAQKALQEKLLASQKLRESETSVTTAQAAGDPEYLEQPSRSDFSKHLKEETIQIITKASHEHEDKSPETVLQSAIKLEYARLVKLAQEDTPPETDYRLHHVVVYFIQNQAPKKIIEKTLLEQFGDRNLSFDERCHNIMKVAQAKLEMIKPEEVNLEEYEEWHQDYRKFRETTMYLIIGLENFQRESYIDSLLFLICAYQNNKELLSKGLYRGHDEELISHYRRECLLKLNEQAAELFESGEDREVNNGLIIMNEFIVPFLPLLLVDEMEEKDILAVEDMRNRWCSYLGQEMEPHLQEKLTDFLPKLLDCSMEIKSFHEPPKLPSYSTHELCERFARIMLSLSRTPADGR
How it was run: as §1

USP28 = target: T4, USP28 (UniProt Q96RU2)
T4 sequence (whole entry): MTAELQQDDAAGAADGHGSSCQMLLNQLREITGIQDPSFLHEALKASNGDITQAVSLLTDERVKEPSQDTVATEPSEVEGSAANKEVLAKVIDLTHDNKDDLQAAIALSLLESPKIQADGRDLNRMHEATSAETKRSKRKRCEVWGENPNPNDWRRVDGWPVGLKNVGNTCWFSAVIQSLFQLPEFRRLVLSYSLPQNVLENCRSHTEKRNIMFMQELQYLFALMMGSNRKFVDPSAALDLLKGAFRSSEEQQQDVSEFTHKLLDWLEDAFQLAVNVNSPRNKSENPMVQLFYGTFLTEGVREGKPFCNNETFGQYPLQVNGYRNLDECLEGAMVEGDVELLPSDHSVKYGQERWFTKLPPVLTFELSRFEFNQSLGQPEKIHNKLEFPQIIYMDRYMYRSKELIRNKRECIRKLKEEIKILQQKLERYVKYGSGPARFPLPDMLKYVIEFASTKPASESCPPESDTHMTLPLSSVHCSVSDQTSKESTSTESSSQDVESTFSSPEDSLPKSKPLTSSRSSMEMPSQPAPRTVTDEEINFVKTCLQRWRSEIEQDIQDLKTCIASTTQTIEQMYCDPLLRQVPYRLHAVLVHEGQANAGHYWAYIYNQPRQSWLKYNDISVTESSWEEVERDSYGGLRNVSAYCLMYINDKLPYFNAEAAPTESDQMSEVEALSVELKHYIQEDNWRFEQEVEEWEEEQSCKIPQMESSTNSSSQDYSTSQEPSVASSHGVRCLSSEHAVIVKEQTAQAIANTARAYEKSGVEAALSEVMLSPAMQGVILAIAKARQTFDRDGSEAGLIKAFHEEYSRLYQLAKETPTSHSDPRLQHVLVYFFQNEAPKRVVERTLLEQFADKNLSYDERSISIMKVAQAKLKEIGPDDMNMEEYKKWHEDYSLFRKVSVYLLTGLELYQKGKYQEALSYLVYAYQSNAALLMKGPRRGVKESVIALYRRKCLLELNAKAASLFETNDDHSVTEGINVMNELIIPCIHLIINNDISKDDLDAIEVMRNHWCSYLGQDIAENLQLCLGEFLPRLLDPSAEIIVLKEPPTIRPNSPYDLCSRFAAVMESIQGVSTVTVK
How it was run: as §1

Measured: log2 ratio of Biotin-Ahx-Ub-VS probe labelling

Sequence of USP24 (Q9UPU5 whole entry): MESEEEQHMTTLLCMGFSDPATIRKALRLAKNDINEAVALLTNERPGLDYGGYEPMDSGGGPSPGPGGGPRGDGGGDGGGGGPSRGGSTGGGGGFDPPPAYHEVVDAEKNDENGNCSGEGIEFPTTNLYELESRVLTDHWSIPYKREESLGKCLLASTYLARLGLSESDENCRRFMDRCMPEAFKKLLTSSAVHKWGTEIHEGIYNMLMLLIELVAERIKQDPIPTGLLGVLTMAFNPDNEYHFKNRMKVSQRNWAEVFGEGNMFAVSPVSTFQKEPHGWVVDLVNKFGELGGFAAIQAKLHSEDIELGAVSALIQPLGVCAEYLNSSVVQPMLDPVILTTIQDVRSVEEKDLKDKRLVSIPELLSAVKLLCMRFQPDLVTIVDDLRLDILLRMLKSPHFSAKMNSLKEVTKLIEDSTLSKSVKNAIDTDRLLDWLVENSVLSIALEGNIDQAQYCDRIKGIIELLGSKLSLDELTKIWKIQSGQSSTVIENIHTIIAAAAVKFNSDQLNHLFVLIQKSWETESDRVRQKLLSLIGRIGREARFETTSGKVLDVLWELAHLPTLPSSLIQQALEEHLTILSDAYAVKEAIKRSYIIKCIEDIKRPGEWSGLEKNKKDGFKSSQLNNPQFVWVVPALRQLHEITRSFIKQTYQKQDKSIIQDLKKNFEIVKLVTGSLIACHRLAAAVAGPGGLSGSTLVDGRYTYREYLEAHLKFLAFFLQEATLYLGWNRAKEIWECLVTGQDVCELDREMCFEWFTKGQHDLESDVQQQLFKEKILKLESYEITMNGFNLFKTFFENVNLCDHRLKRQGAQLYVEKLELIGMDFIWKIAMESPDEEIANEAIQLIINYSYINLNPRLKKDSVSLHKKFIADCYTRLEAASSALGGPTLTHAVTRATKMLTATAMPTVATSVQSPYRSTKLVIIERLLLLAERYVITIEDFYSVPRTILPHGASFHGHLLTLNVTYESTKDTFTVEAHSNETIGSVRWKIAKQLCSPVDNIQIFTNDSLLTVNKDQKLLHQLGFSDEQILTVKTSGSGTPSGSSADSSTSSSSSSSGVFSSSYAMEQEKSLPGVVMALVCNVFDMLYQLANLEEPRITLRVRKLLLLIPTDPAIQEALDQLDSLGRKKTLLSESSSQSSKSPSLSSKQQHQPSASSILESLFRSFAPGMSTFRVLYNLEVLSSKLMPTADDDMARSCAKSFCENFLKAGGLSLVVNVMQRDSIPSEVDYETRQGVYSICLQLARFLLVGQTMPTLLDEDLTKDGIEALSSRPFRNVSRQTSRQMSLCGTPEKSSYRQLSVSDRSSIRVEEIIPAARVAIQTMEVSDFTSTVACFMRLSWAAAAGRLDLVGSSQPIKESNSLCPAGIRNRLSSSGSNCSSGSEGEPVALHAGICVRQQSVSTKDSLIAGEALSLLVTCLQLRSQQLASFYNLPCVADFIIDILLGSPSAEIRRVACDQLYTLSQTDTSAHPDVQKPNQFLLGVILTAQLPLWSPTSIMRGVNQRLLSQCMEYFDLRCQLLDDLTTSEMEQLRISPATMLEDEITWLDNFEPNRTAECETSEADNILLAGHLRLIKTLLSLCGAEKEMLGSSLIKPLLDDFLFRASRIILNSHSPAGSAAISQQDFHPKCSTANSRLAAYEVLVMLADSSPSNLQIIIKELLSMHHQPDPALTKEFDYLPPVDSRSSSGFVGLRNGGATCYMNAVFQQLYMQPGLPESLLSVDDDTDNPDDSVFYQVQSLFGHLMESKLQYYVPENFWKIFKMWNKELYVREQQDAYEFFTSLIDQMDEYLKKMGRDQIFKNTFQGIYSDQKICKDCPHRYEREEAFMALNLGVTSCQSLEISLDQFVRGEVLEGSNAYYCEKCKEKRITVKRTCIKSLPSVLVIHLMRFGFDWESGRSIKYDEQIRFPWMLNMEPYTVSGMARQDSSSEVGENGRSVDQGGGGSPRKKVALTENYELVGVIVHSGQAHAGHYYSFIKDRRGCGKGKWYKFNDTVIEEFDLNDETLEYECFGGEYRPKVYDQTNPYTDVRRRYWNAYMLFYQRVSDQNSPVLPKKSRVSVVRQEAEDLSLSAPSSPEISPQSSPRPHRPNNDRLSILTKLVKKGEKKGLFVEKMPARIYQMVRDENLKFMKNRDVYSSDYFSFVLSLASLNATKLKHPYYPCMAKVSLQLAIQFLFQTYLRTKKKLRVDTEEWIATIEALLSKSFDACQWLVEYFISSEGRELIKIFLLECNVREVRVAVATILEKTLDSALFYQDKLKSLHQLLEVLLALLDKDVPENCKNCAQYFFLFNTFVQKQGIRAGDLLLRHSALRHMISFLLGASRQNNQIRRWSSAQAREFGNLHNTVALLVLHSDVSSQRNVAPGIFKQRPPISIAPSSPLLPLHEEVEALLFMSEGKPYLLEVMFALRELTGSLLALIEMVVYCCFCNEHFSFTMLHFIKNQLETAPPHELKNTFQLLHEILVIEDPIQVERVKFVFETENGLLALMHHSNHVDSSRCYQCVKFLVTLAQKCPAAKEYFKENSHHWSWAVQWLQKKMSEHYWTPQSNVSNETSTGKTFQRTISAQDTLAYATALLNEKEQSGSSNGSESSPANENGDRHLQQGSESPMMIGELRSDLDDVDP

Cl.O=C(CCl)N1CCn2cncc2C1
inactive: USP19 -0.443 | USP22 -0.0616 | USP24 -0.129 | USP25 -0.134 | USP28 -0.354
